Results on 7 compounds are retold here after PubChem BioAssay (NCI).

The structures appear in SMILES notation. This is part of a sample that, as a whole, favours compounds with a hit. Of some 83,000 tested, about 20% had one in any assay.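 Values shown are percent growth following 48 h exposure of cells in 96-well plates to a single concentration of compound; below 10 was considered active.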 Unmarked numbers belong to inactive results. The source made the active and inactive calls.

Test systems include HCT-15 colon; HT29 colon; SNB-75 CNS; SNB-19 CNS; U251 CNS; PC-3 prostate; SK-MEL-5 melanoma; UACC-62 melanoma; LOX IMVI melanoma; SK-MEL-28 melanoma; SK-MEL-2 melanoma; EKVX NSCLC; SN12C renal; UO-31 renal; TK-10 renal; ACHN renal; CAKI-1 renal; CCRF-CEM leukemia; MOLT-4 leukemia; A498 renal.
Common to all, as to test: NCI-60 one-dose screen, 48 h (100 = growth as untreated, 0 = no growth, -100 = all killed)
Holding throughout (conditions): 10 µM unless noted

Turning to `COc1ccc(C2Nc3nc(SC)nc(N)c3N=C3c4ccccc4CCC32)cc1` (stereo not drawn), the growth in the assay on HCT-15 colon was 75.9%; with HT29 colon it was 69.9%; in the assay on SNB-75 CNS, 92.5%; in the assay with SNB-19 CNS, 104%; in the assay with U251 CNS it was 95%; with PC-3 prostate, 54.7%. Further, the growth is 80.2% in the assay with SK-MEL-5 melanoma; 85.3% with UACC-62 melanoma; 89.9% in the assay with LOX IMVI melanoma; 103% with SK-MEL-28 melanoma; 107% in the assay with SK-MEL-2 melanoma; 58.5% with EKVX NSCLC. Moreover, the growth with SN12C renal was 109%; in the assay with UO-31 renal, 73.3%; in the assay on TK-10 renal, 158%; with ACHN renal, 103%; in the assay on CAKI-1 renal, 85.6%; with CCRF-CEM leukemia, 47.8%. Besides, the growth in the assay on MOLT-4 leukemia is 69.7%.
Turning to `COc1ccc(/C(C)=C(\c2ccc(OCCN3CCCCCC3)cc2)c2ccc(OC(=O)C3CCCCC3)cc2)cc1`, the growth in the assay with HCT-15 colon was -76.7% (active); in the assay with HT29 colon it was -71% (active); in the assay with SNB-75 CNS it was -11.1% (active); with SNB-19 CNS it was 3.58% (active); with U251 CNS, -84.9% (active); in the assay with PC-3 prostate, -49.8% (active). Moreover, the growth with SK-MEL-5 melanoma was -99.7% (active); in the assay on UACC-62 melanoma, -73.7% (active); in the assay with LOX IMVI melanoma, -93.5% (active); in the assay on SK-MEL-28 melanoma, -84.5% (active); with SK-MEL-2 melanoma, -78.3% (active); in the assay with EKVX NSCLC it was -25.3% (active). Also, the growth in the assay with SN12C renal was -87.2% (active); in the assay with UO-31 renal, -96.9% (active); with TK-10 renal it was -79.2% (active); in the assay with ACHN renal, -88.5% (active); with CAKI-1 renal it was -34.4% (active); in the assay on CCRF-CEM leukemia, -31.5% (active). The growth with MOLT-4 leukemia is -13.7% (active).
Regarding `O=C(CCCCCCCCC(=O)N/N=C\c1ccccc1O)N/N=C\c1ccccc1O`, the growth in the assay with HCT-15 colon is 22.1%; in the assay with HT29 colon it was 68.4%; in the assay with SNB-75 CNS, 37.5%; in the assay on SNB-19 CNS, 24.1%; in the assay on U251 CNS, 15.2%; with PC-3 prostate, 31.5%. The growth in the assay on SK-MEL-5 melanoma is -59.8% (active); with UACC-62 melanoma, -7.2% (active); in the assay with LOX IMVI melanoma, 10.8%; with SK-MEL-28 melanoma it was 35.6%; in the assay on SK-MEL-2 melanoma, 32%; in the assay with EKVX NSCLC it was 26.3%. Further, the growth in the assay on SN12C renal is 21.6%; in the assay on UO-31 renal, 13.2%; in the assay with TK-10 renal, 46.4%; in the assay on CAKI-1 renal it was 9.16% (active); in the assay on A498 renal, 46.5%; with CCRF-CEM leukemia, 10.8%. The growth in the assay with MOLT-4 leukemia was 15%.
With `Cc1ccc(-c2nc3nc(-c4ccccc4)nc(N4CCN(S(=O)(=O)c5ccccc5)CC4)c3o2)cc1`, the growth is 103% in the assay on HCT-15 colon; 97.7% in the assay with HT29 colon; -17.2% (active) with SNB-75 CNS; 32.9% in the assay on SNB-19 CNS; 78.9% in the assay on U251 CNS; 96.4% with PC-3 prostate. Also, the growth in the assay with SK-MEL-5 melanoma was 95%; in the assay on UACC-62 melanoma, 101%; in the assay with LOX IMVI melanoma it was 96.7%; in the assay with SK-MEL-28 melanoma, 106%; in the assay with SK-MEL-2 melanoma, 76.9%; in the assay with EKVX NSCLC, 96.1%. The growth in the assay on SN12C renal was 94.3%; in the assay with UO-31 renal, 99.2%; in the assay on TK-10 renal, 79.1%; in the assay with ACHN renal, 72%; in the assay on CAKI-1 renal it was 84%; with CCRF-CEM leukemia, 108%. For the same compound, in the assay with MOLT-4 leukemia, the growth was 102%.
With `CC(=O)N1N=C(c2ccc(Nc3nc(Nc4ccc(F)cc4)nc(Nc4ccc(Cl)cc4)n3)cc2)CC1c1ccc(N(C)C)cc1` (stereo not drawn), the growth in the assay with HCT-15 colon is 38.4%; in the assay on HT29 colon it was 36.8%; in the assay with SNB-75 CNS, 40.3%; with SNB-19 CNS it was 59.2%; in the assay with U251 CNS, 53.7%; in the assay with PC-3 prostate it was 22.2%. In addition, the growth is 32.4% in the assay on SK-MEL-5 melanoma; 35.2% in the assay on UACC-62 melanoma; 63.1% in the assay on LOX IMVI melanoma; 60% in the assay on SK-MEL-28 melanoma; 30.8% with SK-MEL-2 melanoma; 43.1% in the assay on EKVX NSCLC. In addition, the growth in the assay on SN12C renal is 66%; in the assay on UO-31 renal, 50.8%; with TK-10 renal it was 50.5%; with CAKI-1 renal, 35.3%; in the assay with A498 renal, 68.4%; with CCRF-CEM leukemia, -27.6% (active). In addition, the growth in the assay with MOLT-4 leukemia is 29.4%.
As to `Cc1nn(-c2nc(-c3cc4ccccc4oc3=O)cs2)c(C)c1N=Nc1ccccc1`, the growth in the assay on HCT-15 colon is 106%; with HT29 colon, 103%; in the assay with SNB-75 CNS it was 89.4%; in the assay with SNB-19 CNS, 101%; in the assay with U251 CNS, 88.8%; in the assay on PC-3 prostate, 106%. Besides, the growth was 101% in the assay on SK-MEL-5 melanoma; 86.6% in the assay on UACC-62 melanoma; 96.7% in the assay on LOX IMVI melanoma; 108% with SK-MEL-28 melanoma; 113% in the assay with SK-MEL-2 melanoma; 99.8% with EKVX NSCLC. Further, the growth was 103% in the assay with SN12C renal; 79.3% in the assay with UO-31 renal; 112% with TK-10 renal; 108% in the assay on ACHN renal; 89.2% with CAKI-1 renal; 105% in the assay on CCRF-CEM leukemia. Besides, in the assay with MOLT-4 leukemia, the growth is 100%.
With `C#Cc1cc(C(=O)Nc2ccc(CN3CCN(C)CC3)c(C(F)(F)F)c2)ccc1C`, the growth in the assay with HCT-15 colon was 26.3%; in the assay on HT29 colon, 5.65% (active); in the assay with SNB-75 CNS, 76.3%; with SNB-19 CNS, 94.9%; in the assay with U251 CNS, 56%; in the assay with PC-3 prostate, 61.5%. In addition, the growth was 15.6% with SK-MEL-5 melanoma; 40.2% in the assay on UACC-62 melanoma; 31.1% in the assay with LOX IMVI melanoma; 18.8% with SK-MEL-28 melanoma; 91.1% with SK-MEL-2 melanoma; 91.5% with EKVX NSCLC. In addition, the growth with SN12C renal was 84.5%; with UO-31 renal, 60.2%; with TK-10 renal, 94.7%; in the assay with CAKI-1 renal, 63.7%; in the assay on A498 renal, 63.9%; with CCRF-CEM leukemia it was 74.8%. Besides, the growth in the assay on MOLT-4 leukemia was 58.9%.
